Experimental findings from PubChem BioAssay (Tox21) are described below.

Results filed as inconclusive are left out. A call without a number means that no potency is given here. Calls of active or inactive are those of the source. The call rests on the fitted dose curve; in most records, active means well fitted activation curve with a large enough effect in the signal ratio in the repeat runs (not every such curve was filed as active); inconclusive means weak or mixed curves; inactive means flat fitted curve, though single readings scatter; the % refers to the signal ratio.

A short description of this assay: p53 small molecule agonists, cell-based qHTS assay (AID 1963582). Particulars: HCT-116 p53RE-bla reporter, beta-lactamase FRET ratio, 16 h; series mostly up to 66 µM. The text has this:
National Center for Advancing Translational Sciences [NCATS]
Division of Preclinical Innovation [DPI]
U.S. Environmental Protection Agency [EPA]
National Institutes of Environmental Health Sciences [NIEHS]
National Toxicology Program [NTP]
U.S. Food and Drug Administration [FDA]
p53, a tumor suppressor protein, is activated following cellular insult, including DNA damage and other cellular stresses. The activation of p53 regulates cell fate by inducing DNA repair, cell cycle arrest, apoptosis, or cellular senescence. The activation of p53, therefore, is a good indicator of DNA damage and other cellular stresses. […] The activation of the reporter gene under culture conditions can be detected by fluorescence intensity. This cell line was used to screen the Tox21 10K compound library in a 1536-well plate format and to identify agonists that activate the p53 signaling pathway.
Tox21 Assay Protocol Summary:
The p53RE-bla cells were dispensed at 4,000 cells/5 ul/well in 1536-well black wall/clear bottom plates using a Multidrop dispenser. After the assay plates were incubated at a 37 C/5% CO2 incubator for 5 hours, 23 nL of compounds dissolved in DMSO, positive controls or DMSO only was transferred to the assay plate by a pin tool. The plates were incubated at 37 C for 16 hours. After 1 uL of LiveBLAzerTM B/G FRET substrate was added using a Flying Reagent Dispenser, the plates were incubated at room temperature for 2 hours, and fluorescence intensity was measured by an Envision plate reader.
In general terms: Quantitative high-throughput screening tests each substance at several concentrations.
As for `O=C(O)c1ccccc1S`, the Potency entry was “inactive”. On to `Cc1ccc(O)c([N+](=O)[O-])c1`, for which the Potency entry was “inactive”.

`CS(=O)(=O)O`: the Potency result was “inactive”. The entry for `C[C@@H]1CCN(C(=O)[C@H](CCCN=C(N)N)NS(=O)(=O)c2cccc3c2NC[C@H](C)C3)[C@@H](C(=O)O)C1` is “inactive”; for `O=c1cc(CO)occ1O` it is “inactive”; for `Nc1ccc(NCCO)c([N+](=O)[O-])c1` it is “inactive”. As to `CC(O)Cn1cnc2c1c(=O)n(C)c(=O)n2C` (stereo not given), the Potency result was “inactive”. On to `CCO[Si](C)(C)OCC`, for which the Potency result was “inactive”. With `C=C(C)C(=O)OCCCCCCOC(=O)C(=C)C`, the Potency result is “inactive”. In the case of `O=C(O)C(=O)Nc1cccc(-c2nn[nH]n2)c1` it was “inactive”.

For the compound `CC(CN1c2ccccc2Sc2ccccc21)N(C)C` (stereo not given), the Potency entry is “inactive”.

For the compound `Cc1ccc(N(C)C)cc1`, the Potency result was “inactive”. With `CCCc1ccccc1`, the Potency entry is “inactive”. On to `O=C1c2c(O)ccc(Nc3ccc(CCO)cc3)c2C(=O)c2c([N+](=O)[O-])ccc(O)c21`, for which the Potency result was “inactive”. With `CCNc1nc(N)nc(Cl)n1`, the Potency result was “inactive”.

For the compound `O=C(O)c1cccc(C(F)(F)F)c1`, the Potency entry is “inactive”. `COc1cc(C)c(Cc2cnc(N)nc2N)cc1OC`: the Potency entry is “inactive”.

In the case of `CC1=CC[C@@]23C[C@@H]1C(C)(C)[C@@H]2CC[C@H]3C`, the Potency result is “inactive”. For `OCc1c2ccccc2cc2ccccc12`, the Potency entry is “inactive”.

As for `C=CC(=O)OCCCCCC`, the Potency entry is “inactive”. As for `ON(Cc1ccccc1)Cc1ccccc1`, the Potency result was “inactive”. `CCCCC(CC)CCC(CC(C)C)OS(=O)(=O)O` (stereo not given): the Potency result is “inactive”. Consider `CC(C)(C)C1CCCCC1O` (stereo not given), for which the Potency entry was “inactive”. Consider `CCOCCOCCOCC`, for which the Potency result was “inactive”. Turning to `CCCCCCCCSCCO`, the Potency entry was “inactive”.

For the compound `CCOC=C(C(=O)OCC)C(=O)OCC`, the Potency entry was “inactive”. On to `CCCCCCCC(=O)[O-].CCCCCCCC(=O)[O-].[Zn+2]`, for which the Potency entry was “inactive”.

Take `CC(C)=CCCC(C)CCOC(=O)C(C)C` (stereo not given): the Potency result was “inactive”. On to `CN1CCCC1=O`, for which the Potency result is “inactive”. In the case of `CC(C)=O`, the Potency result is “inactive”. Regarding `C=CC(C)(O)CC/C=C(\C)CC` (stereo not given), the Potency entry is “inactive”. Consider `NC(=Nc1ccccc1)Nc1ccccc1`, for which the Potency entry is “inactive”. For the compound `C=CC(C)CCC=C(C)C` (stereo not given), the Potency result is “inactive”. Take `O=[Si]=O`: the Potency entry is “inactive”. As to `CC(=O)OC[C@H]1O[C@@H](OC(C)=O)[C@H](OC(C)=O)[C@@H]1OC(C)=O`, the Potency entry was “inactive”.

On to `c1cnc2cc3c(cc2n1)C1CNCC3C1`, for which the Potency result is “inactive”.

Consider `NCCC(O)(P(=O)(O)O)P(=O)(O)O`, for which the Potency entry is “inactive”. For the compound `Cc1sccc1Br`, the Potency result was “inactive”. Consider `COc1cc(C(=O)N2CCOCC2)cc(OC)c1OC`, for which the Potency entry was “inactive”. Take `Cc1ccc(-c2ccccc2)cc1`: the Potency entry was “inactive”.
